# Assay results as given in the supplement of paper PMC6555819.
# What was measured:
# Test in all cases: PBM binding z-score (relative to random genomic background probes); higher = stronger binding; sequences stand for … in GC…GCGATTGACAGCGTAGAATGAAGG
# [1] = tested on: PPARg:RXRa DBDmut IVT, anti-RXR (DBD mutation: RXRa K156A/R161A, NR concentration 270 nM, RXRa partner concentration 90 nM)
# Procedure, shortened: (§1)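 For binding z-scores, the reference was random background probes on custom Agilent 4×180K protein-binding microarrays. These arrays were incubated 1 h with ligand-free nuclear receptor dimers in PBS pH 7.4, 2% milk, 0.02% Triton X-100, 1 mM DTT, 0.2 mg/mL BSA and 0.4 mg/ml salmon testes DNA. Fluorescence was scanned after antibody detection of each partner (one per run) and regression-normalized.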
# [2] = tested on: PPARg:RXRa IVT, anti-PPARg (NR concentration 270 nM, RXRa partner concentration 90 nM)
# Procedure, shortened: as §1
# [3] = tested on: PPARg DBDmut:RXRa IVT, anti-PPARg (DBD mutation: PPARg1 K132A/R137A, NR concentration 270 nM, RXRa partner concentration 90 nM)
# Procedure, shortened: as §1
# [4] = tested on: PPARg DBDmut IVT, anti-PPARg (DBD mutation: PPARg1 K132A/R137A, NR concentration 270 nM)
# Procedure, shortened: as §1
# [5] = tested on: PPARg homodimer (NR concentration 180 nM)
# Procedure, shortened: as §1
# [6] = tested on: PXR:RXRa (NR concentration 270 nM, RXRa partner concentration 90 nM)
# Procedure, shortened: as §1
# [7] = tested on: PXR homodimer (NR concentration 270 nM)
# Procedure, shortened: as §1
# [8] = tested on: RARa:RXR (NR concentration 270 nM, RXRa partner concentration 90 nM)
# Procedure, shortened: as §1
# [9] = tested on: RARa homodimer (NR concentration 270 nM)
# Procedure, shortened: as §1
# [10] = tested on: RARb:RXRa (NR concentration 270 nM, RXRa partner concentration 90 nM)
# Procedure, shortened: as §1
# [11] = tested on: RARb homodimer (NR concentration 270 nM)
# Procedure, shortened: as §1
# [12] = tested on: RARg:RXRa (NR concentration 270 nM, RXRa partner concentration 90 nM)
# Procedure, shortened: as §1
# [13] = tested on: RARg homodimer (NR concentration 270 nM)
# Procedure, shortened: as §1
# [14] = tested on: RXRa DBDmut IVT, anti-RXR (DBD mutation: RXRa K156A/R161A, NR concentration 90 nM)
# Procedure, shortened: as §1
# [15] = tested on: RXRa homodimer (NR concentration 180 nM)
# Procedure, shortened: as §1
# [16] = tested on: THRa:RXRa (NR concentration 90 nM, RXRa partner concentration 90 nM)
# Procedure, shortened: as §1
# [17] = tested on: THRa homodimer (NR concentration 90 nM)
# Procedure, shortened: as §1
# [18] = tested on: VDR:RXRa (NR concentration 270 nM, RXRa partner concentration 90 nM)
# Procedure, shortened: as §1
# [19] = tested on: VDR homodimer (NR concentration 270 nM)
# Procedure, shortened: as §1
Sequence,PBM binding z-score [1],PBM binding z-score [2],PBM binding z-score [3],PBM binding z-score [4],PBM binding z-score [5],PBM binding z-score [6],PBM binding z-score [7],PBM binding z-score [8],PBM binding z-score [9],PBM binding z-score [10],PBM binding z-score [11],PBM binding z-score [12],PBM binding z-score [13],PBM binding z-score [14],PBM binding z-score [15],PBM binding z-score [16],PBM binding z-score [17],PBM binding z-score [18],PBM binding z-score [19]
CCTTACGGGTCAAGGTTATAGCTCGGGTGGTACG,2.32,3.66,0.883,-0.415,1.91,3.16,0.16,3.72,0.652,4.12,3.57,4.65,4.28,0.811,4.81,3.01,1.1,3.3,1.18
GTACCAAGGTGAATAGGTCTTTGATGAGTAGGCG,2.18,2.5,0.818,0.145,0.986,0.0831,0.119,0.721,0.436,1.36,1.13,1.15,0.913,0.00774,0.832,1.3,0.641,0.495,0.178
TCTTGTAGATCAAGCAGGTTAAGAAGGCCTGAGT,1.58,0.43,0.564,0.0402,0.079,0.386,0.0272,0.642,-0.212,0.128,0.0999,-0.137,-0.293,0.295,0.317,0.354,-0.512,0.55,0.00431
AGAATGAGGTTACCAAAGATCAGGGACACGCTTG,4.01,3.4,0.894,0.0801,0.873,1.29,0.182,2.1,0.459,2.14,1.72,2.29,1.89,1.2,2.64,3.33,2.17,1.54,0.768
ATATGTAGGTTATCGGGTCCTTCAGTTTGCGCAT,6.92,6.98,2.02,2.6,1.69,0.963,0.468,0.74,0.677,0.829,0.87,0.677,0.506,0.751,0.855,0.708,0.719,3.81,1.51
CTCGAACGGTCGGTTGAGGTGAGTATACGGATAA,-0.509,-0.343,-0.772,-0.429,-1.41,-0.224,-0.776,0.779,-1.48,0.604,0.411,0.215,0.464,-0.356,-0.11,3.27,0.822,-0.265,-0.341
GGAACGAGGGCAAAGTCGATAGCATCTGTCGACG,3.57,3.11,0.306,0.0307,-0.309,0.155,-0.0717,0.0883,-0.247,1.87,0.649,0.932,0.988,2.53,0.723,0.62,-0.445,0.524,1.19
GCATATAGGTAATACAGGGTGAAAGTCCGATTGT,4.15,3.22,1.15,0.404,1.08,0.411,0.164,1.35,0.52,0.281,0.685,0.386,0.492,0.439,0.917,3.38,0.41,0.521,0.239
ACTAGCAGGCCAAGGGTCACGCAAGATTAGTCCG,1.52,4.53,0.585,-0.153,2.62,4.25,-0.0194,5.33,0.787,4.2,4.29,5.29,4.8,0.355,5.96,3.38,0.69,3.76,1.24
TCAGACAGGTGAAGGTAACACAGGTACGCAGTCG,2.57,1.37,-0.146,0.0418,1.19,1.02,0.463,1.28,0.787,1.32,1.34,0.896,1,1.56,1.54,1.36,0.868,1.05,0.48
TGAATGAGGTTATAAGATCAGGGCACGTTGCAAA,1.2,2.64,0.65,0.308,0.364,1.19,-0.152,1.77,0.42,1.48,1.02,1.74,1.28,0.591,2.05,2.4,0.785,1.21,0.892
GCTAGCAGGCCATTTGGCTCACTCAATGACGGGC,0.892,-0.288,-1.29,-1.19,-1.62,-1.01,-0.87,-0.778,-0.899,-0.0959,-1.05,-0.42,-0.0728,0.0311,-0.355,-1.69,-1.04,-0.942,-0.733
CCTTACGGGTCACGAGGTTATAACACGACGAGCG,3.55,5.17,1.01,0.726,2.11,4.38,0.145,5.6,0.574,4.58,3.99,6.07,5.32,1.5,6.99,3.79,0.991,5.28,1.63
AATACAGGTTCACTAGGCCAGAGTAGGTACGAAT,1.36,2.73,1.46,0.869,0.811,1.47,0.559,1.64,0.374,1.78,1.25,1.84,1.4,4.16,2.15,1.12,0.232,3.2,4.64
CGTCCAAGGTCATAGGAGGGCAGTGAAGACAGAT,3.1,3.89,1.14,0.568,2.4,6.12,1.56,4.4,0.613,5.06,4.01,5.77,5.89,3.81,5.44,4.83,2.17,5.36,3.3
